The results in this text go back to the supplement of paper PMC10646978.

Common to all, as to conditions: modulator concentration 10 µM
Test [1] has as its system RAW-Dual (murine macrophage reporter line). Description: NF-kB reporter (SEAP) activity fold change vs agonist alone; higher = enhanced NF-kB activity. Put shortly:
(§1)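 Overnight stimulation with a PRR agonist followed pre-incubation for 1 hour at 37 °C with compound at 10 μM final. This was done in RAW-Dual murine macrophage reporter cells seeded at 50 000 per well in 384-well plates. NF-κB (SEAP, QUANTI-Blue absorbance at 620 nm) and IRF (Lucia luciferase, QUANTI-Luc luminescence) were read from the supernatant. Each reporter's fold change relative to the mean agonist-only control on the same plate was averaged over replicate plates.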

For test [2] the test system is unchanged. Description: IRF reporter (Lucia luciferase) activity fold change vs agonist alone; higher = enhanced IRF activity. Put shortly: as §1
Test [3] shares this test system. Nature of the test: viability score (confluency relative to resting cells, overnight) (fraction); higher = more viable, active = viable (0.7 or more). Put shortly: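 RAW-Dual macrophages in 384-well plates were treated overnight with compound at 10 μM final. IncuCyte imaging recorded confluency, and IncuCyte software built two confluency masks across every imaged well. The viability score expresses confluency relative to resting cells and was judged against a cutoff, which a compound met only if both masks exceeded 70% of resting cells.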

Setting [4] is: agonist: CpG ODN 1826 0.5 ug/mL.

± gives the standard deviation.

With `CCOc1ccc(C=c2sc3nc4ccccc4n3c2=O)cc1Cl`, the results for the NF-kB reporter in test [1] (setting [4]), in test [1] (agonist: LPS 0.1 ug/mL) and in test [1] (agonist: MPLA […]) were 1.07 ± 0.064, 1.02 ± 0.095 and 0.979 ± 0.031, respectively. The values for the IRF reporter in test [2] (agonist: 3'3'-cGAMP 10 ug/mL), in test [2] (agonist: LPS 0.1 ug/mL) and in test [2] (agonist: MPLA […]) were 1.01 ± 0.036, 1.06 ± 0.051 and 0.974 ± 0.094, respectively. In addition, in test [3], the viability score was 0.998 (active).
On to `N#CCCN(C1CCCCC1)S(=O)(=O)c1cccc2nsnc12`, for which the NF-kB reporter worked out at 1.05 ± 0.083 in test [1] (setting [4]), 0.826 ± 0.051 in test [1] (agonist: LPS 0.1 ug/mL) and 1.73 ± 0.58 in test [1] (agonist: MPLA […]). For the same compound, the values for the IRF reporter in test [2] (agonist: 3'3'-cGAMP 10 ug/mL), in test [2] (agonist: LPS 0.1 ug/mL) and in test [2] (agonist: MPLA […]) were 0.867 ± 0.048, 1.33 ± 0.077 and 1.28 ± 0.15, respectively. For the same compound, the viability score in test [3] was 1.01 (active).
Consider `COc1cc2ccc(=O)oc2cc1O`, for which the NF-kB reporter in test [1] (setting [4]) was 1.04 ± 0.31; in test [1] (agonist: LPS 0.1 ug/mL), 0.862 ± 0.062; in test [1] (agonist: MPLA […]), 0.892 ± 0.057. Further, the values for the IRF reporter in test [2] (agonist: 3'3'-cGAMP 10 ug/mL), in test [2] (agonist: LPS 0.1 ug/mL) and in test [2] (agonist: MPLA […]) were 0.909 ± 0.053, 1.11 ± 0.17 and 0.946 ± 0.12, respectively. Also, the viability score in test [3] was 1 (active).
For the compound `CCOc1ccccc1NC(=O)N1CCCC1CS(=O)(=O)c1ccccc1` (stereo not given), the results for the NF-kB reporter in test [1] (setting [4]), in test [1] (agonist: LPS 0.1 ug/mL) and in test [1] (agonist: MPLA […]) were 1.01 ± 0.062, 1.15 ± 0.093 and 0.954 ± 0.046, respectively. In addition, the IRF reporter in test [2] (agonist: 3'3'-cGAMP 10 ug/mL) was 1.09 ± 0.057; in test [2] (agonist: LPS 0.1 ug/mL), 1.3 ± 0.087; in test [2] (agonist: MPLA […]) it was 1.14 ± 0.16. In test [3], the viability score was 0.989 (active).
On to `CC(C=CC1=C(C)CCCC1(C)C)=CC=CC(C)=CC(=O)O`, for which the NF-kB reporter in test [1] (setting [4]) is 1.29 ± 0.11; in test [1] (agonist: LPS 0.1 ug/mL) it was 0.943 ± 0.078; in test [1] (agonist: MPLA […]), 1.01 ± 0.1. The IRF reporter in test [2] (agonist: 3'3'-cGAMP 10 ug/mL) stood at 0.568 ± 0.031; in test [2] (agonist: LPS 0.1 ug/mL), 1.1 ± 0.14; in test [2] (agonist: MPLA […]), 0.904 ± 0.19. The viability score in test [3] was 0.986 (active).
Consider `COc1ccc(C(C)=NNC(=O)Nc2ccccc2)c(OC)c1`, for which the NF-kB reporter stood at 0.92 ± 0.083 in test [1] (setting [4]), 0.865 ± 0.092 in test [1] (agonist: LPS 0.1 ug/mL) and 0.932 ± 0.088 in test [1] (agonist: MPLA […]). The IRF reporter in test [2] (agonist: 3'3'-cGAMP 10 ug/mL) stood at 1.02 ± 0.063; in test [2] (agonist: LPS 0.1 ug/mL) it was 1.26 ± 0.2; in test [2] (agonist: MPLA […]) it was 1.4 ± 0.27. For the same compound, the viability score in test [3] is 1.01 (active).
As for `O=C(NCCN1C(=O)c2ccccc2C1(O)c1ccc(Cl)cc1)Nc1ccccc1` (stereo not given), the values for the NF-kB reporter in test [1] (setting [4]), in test [1] (agonist: LPS 0.1 ug/mL) and in test [1] (agonist: MPLA […]) were 1.28 ± 0.1, 0.219 ± 0.011 and 0.22 ± 0.02, respectively. In addition, the IRF reporter in test [2] (agonist: 3'3'-cGAMP 10 ug/mL) is 0.841 ± 0.045; in test [2] (agonist: LPS 0.1 ug/mL) it was 0.0475 ± 0.0035; in test [2] (agonist: MPLA […]) it was 0.0497 ± 0.0069. Moreover, in test [3], the viability score was 0.73 (active).
Turning to `COC(=O)Nn1cnnc1`, the NF-kB reporter worked out at 1.03 ± 0.17 in test [1] (setting [4]), 1.08 ± 0.087 in test [1] (agonist: LPS 0.1 ug/mL) and 0.97 ± 0.095 in test [1] (agonist: MPLA […]). The IRF reporter in test [2] (agonist: 3'3'-cGAMP 10 ug/mL) came out at 0.984 ± 0.025; in test [2] (agonist: LPS 0.1 ug/mL), 1.25 ± 0.22; in test [2] (agonist: MPLA […]), 1.39 ± 0.24. Also, in test [3], the viability score was 1 (active).
Turning to `COc1ccc(S(=O)(=O)NCCn2nc(C(F)(F)F)cc2C2CC2)cc1`, the NF-kB reporter was found to be 0.935 ± 0.077 in test [1] (setting [4]), 1.09 ± 0.083 in test [1] (agonist: LPS 0.1 ug/mL) and 1.04 ± 0.029 in test [1] (agonist: MPLA […]). Moreover, the IRF reporter in test [2] (agonist: 3'3'-cGAMP 10 ug/mL) stood at 0.996 ± 0.037; in test [2] (agonist: LPS 0.1 ug/mL), 0.953 ± 0.096; in test [2] (agonist: MPLA […]), 0.834 ± 0.15. Also, the viability score in test [3] was 0.979 (active).
Take `Cc1cccc(CN2CCN(C(c3ccccc3)c3ccc(Cl)cc3)CC2)c1.Cl.Cl` (stereo not given): the results for the NF-kB reporter in test [1] (setting [4]), in test [1] (agonist: LPS 0.1 ug/mL) and in test [1] (agonist: MPLA […]) were 0.289 ± 0.013, 0.913 ± 0.1 and 1.44 ± 0.082, respectively. The figures for the IRF reporter in test [2] (agonist: 3'3'-cGAMP 10 ug/mL), in test [2] (agonist: LPS 0.1 ug/mL) and in test [2] (agonist: MPLA […]) were 1.35 ± 0.068, 1.28 ± 0.27 and 1.27 ± 0.35, respectively. Also, in test [3], the viability score was 0.272 (inactive).
With `CCOC(=O)C1=CC2(CC)CCCN3CCc4c(n1c1ccccc41)C32` (stereo not given), the figures for the NF-kB reporter in test [1] (setting [4]), in test [1] (agonist: LPS 0.1 ug/mL) and in test [1] (agonist: MPLA […]) were 0.79 ± 0.061, 0.928 ± 0.078 and 0.915 ± 0.09, respectively. Further, the IRF reporter came out at 0.963 ± 0.032 in test [2] (agonist: 3'3'-cGAMP 10 ug/mL), 1.3 ± 0.13 in test [2] (agonist: LPS 0.1 ug/mL) and 1.4 ± 0.21 in test [2] (agonist: MPLA […]). Further, the viability score in test [3] is 1.03 (active).
For the compound `Brc1ccc(-c2nc(-c3ccccc3)cc(N3CCOCC3)n2)cc1`, the NF-kB reporter in test [1] (setting [4]) is 1.05 ± 0.089; in test [1] (agonist: LPS 0.1 ug/mL) it was 1.01 ± 0.066; in test [1] (agonist: MPLA […]) it was 1.01 ± 0.039. Besides, the IRF reporter turned out to be 0.961 ± 0.097 in test [2] (agonist: 3'3'-cGAMP 10 ug/mL), 1.11 ± 0.1 in test [2] (agonist: LPS 0.1 ug/mL) and 1.09 ± 0.16 in test [2] (agonist: MPLA […]). In test [3], the viability score was 1 (active).
`CN(C)CCNC(=S)NC(=O)C12CCC3CC(CC(C3)C1)C2`: the NF-kB reporter in test [1] (setting [4]) was 0.978 ± 0.1; in test [1] (agonist: LPS 0.1 ug/mL), 1 ± 0.094; in test [1] (agonist: MPLA […]) it was 0.982 ± 0.062. For the same compound, the IRF reporter in test [2] (agonist: 3'3'-cGAMP 10 ug/mL) was found to be 0.994 ± 0.033; in test [2] (agonist: LPS 0.1 ug/mL), 1.5 ± 0.17; in test [2] (agonist: MPLA […]), 1.07 ± 0.068. For the same compound, the viability score in test [3] was 1.01 (active).
For `COc1ccc([C@H]2CNC(=O)C2)cc1OC1CCCC1`, the NF-kB reporter was found to be 2.61 ± 0.4 in test [1] (setting [4]), 2.21 ± 0.38 in test [1] (agonist: LPS 0.1 ug/mL) and 1.9 ± 0.14 in test [1] (agonist: MPLA […]). Further, the IRF reporter is 0.902 ± 0.039 in test [2] (agonist: 3'3'-cGAMP 10 ug/mL), 1.03 ± 0.22 in test [2] (agonist: LPS 0.1 ug/mL) and 1.41 ± 0.15 in test [2] (agonist: MPLA […]). In test [3], the viability score was 0.982 (active).
Turning to `CN1CCN(C(CNC(=O)c2ccccc2Br)c2ccc(F)cc2)CC1` (stereo not given), the NF-kB reporter in test [1] (setting [4]) turned out to be 0.878 ± 0.047; in test [1] (agonist: LPS 0.1 ug/mL), 0.967 ± 0.12; in test [1] (agonist: MPLA […]) it was 0.944 ± 0.13. Further, the IRF reporter was found to be 1.03 ± 0.053 in test [2] (agonist: 3'3'-cGAMP 10 ug/mL), 1.06 ± 0.093 in test [2] (agonist: LPS 0.1 ug/mL) and 0.936 ± 0.34 in test [2] (agonist: MPLA […]). In addition, the viability score in test [3] is 1.01 (active).
